{"source": "PubChem BioAssay (NCATS)", "note": "Records with an inconclusive call do not appear. Activity calls are given as the source filed them. Calls follow the shape of the dose curve; as a rule, active = well fitted cell-killing curve with a large enough effect; inconclusive = small, poorly fitted or top-dose-only effect, or effect the other way; inactive = no such curve, though single readings can be large or run the other way. Potency is read from the fitted curve at half-maximal effect.", "data": [{"experiment": "Viability qHTS for spleen associated tyrosine kinase inhibitor (SYKi) naive MV4-11 cells (AID 1963823); also: nearly all actives have a fitted effect of over 40% in size", "details": "MV4-11 AML viability, CellTiter-Glo luminescence, 72 h; series mostly up to 45 µM; viability (% of control): at the top concentration", "how_it_was_run": "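qHTS, SYK inhibitor-naive MV4-11; 500 cells/well; 72 hr compound exposure, 37 C; CellTiter-Glo added, 10 min RT; luminescence read.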", "values": [{"smiles": "O=C(CCCCc1ccc2ccccc2c1)C(F)(F)F", "viability (% of control)": "74.3% [at 91.9 µM] (inactive)"}, {"smiles": "COc1ccc(C2(O)c3ccccc3NC(=O)C2O)cc1", "note": "(centres undefined)", "viability (% of control)": "57.4% (inactive)"}, {"smiles": "CC1=CCC[C@@H]2[C@@](C)(CCc3ccoc3)[C@H](C(=O)O)CC[C@@]12C", "Potency": "2.86 µM (active)"}, {"smiles": "CCOc1ccc(C(Nc2ccccn2)c2ccc3ccc(C)nc3c2O)cc1C", "note": "(centres undefined)", "Potency": "23.1 µM (active)"}, {"smiles": "O=C1NC(=O)C(c2cn(-c3ccccc3)nc2-c2ccc(F)cc2)N1", "note": "(centres undefined)", "viability (% of control)": "73.3% (inactive)"}, {"smiles": "CCC(C)/C=C(C)/C=C/C1=CC2=C(Cl)C(=O)C(C)(OC(C)=O)C(=O)C2=CN1C(CC(=O)O)C(=O)O", "note": "(centres undefined)", "viability (% of control)": "65.8% [at 17.3 µM] (inactive)"}, {"smiles": "Cc1ccc(NC(=O)N2CCN(c3nc(N)nc4sc(-c5cccnc5)nc34)CC2)cc1", "Potency": "0.013 µM (active)"}, {"smiles": "COC(=O)Cc1cc2c(c([N+](=O)[O-])c1)N(C(=O)CC[C@H](N)C(=O)O)CC2", "viability (% of control)": "85.7% (inactive)"}, {"smiles": "C[C@]12C[C@@H](O)[C@@H]3C[C@@]1(O[C@@H]1O[C@H](CO)[C@@H](O)[C@H](O)[C@H]1O)[C@]3(COC(=O)c1ccccc1)C(=O)O2", "viability (% of control)": "65.3% [at 17.3 µM] (inactive)"}, {"smiles": "C[C@@H]1C(=O)O[C@H]2[C@@H](O)C34[C@H]5C[C@@H](C(C)(C)C)C36[C@@H](OC(=O)[C@@H]6O)O[C@@]4(C(=O)O5)[C@@]12O", "note": "(some centres undefined)", "viability (% of control)": "77.6% (inactive)"}, {"smiles": "CC1(C)CCC(C)(C)c2cc3c(cc21)Sc1ccccc1N=C3c1ccc(C(=O)O)cc1", "viability (% of control)": "63.5% (inactive)"}, {"smiles": "CC1OC(OC2C(OC(=O)[C@]34CCC(C)(C)C[C@H]3C3=CCC5[C@@]6(C)CC[C@H](OC7OC(C(=O)O)C(O)C(O)C7O)C(C)(C)C6CC[C@@]5(C)[C@]3(C)CC4O)OC(CO)C2O)C(O)C(O)C1OC1OCC(O)C(O)C1O", "note": "(some centres undefined)", "viability (% of control)": "70.8% [at 9.25 µM] (inactive)"}, {"smiles": "Cc1cc(O[C@@H]2O[C@H](COC(=O)CC(=O)O)[C@@H](O)[C@H](O)[C@H]2O)c(C(C)C)cc1O", "viability (% of control)": "79% [at 17.3 µM] (inactive)"}, {"smiles": "O=C(c1ccc2nccnc2c1)N1CCCCC1", "viability (% of control)": "11.2% (inactive)"}, {"smiles": "O=C1[C@H](O[C@@H]2O[C@H](CO)[C@@H](O)[C@H](O)[C@H]2O)Oc2ccccc2N1O", "viability (% of control)": "72.3% (inactive)"}, {"smiles": "C=C[C@@]1(C)CCC2C(=CCC3[C@]2(C)CCC[C@@]3(C)C(=O)O)C1", "note": "(some centres undefined)", "viability (% of control)": "47.2% (inactive)"}, {"smiles": "CC(=O)/C=C/C1C(C)CC(O[C@@H]2O[C@H](CO)[C@@H](O)[C@H](O)[C@H]2O)CC1(C)C", "note": "(some centres undefined)", "viability (% of control)": "61.2% (inactive)"}, {"smiles": "CC(=O)O[C@@H]1[C@H]2[C@@H](OC(=O)c3ccccc3)[C@@H](C)C[C@]2(O)[C@H](OC(C)=O)[C@@]2(C)[C@@H]3CC(C)(C)C(=O)[C@]3(OC(C)=O)C[C@@]12C", "viability (% of control)": "57.8% [at 17.3 µM] (inactive)"}, {"smiles": "O=C(NCCO)c1cc(C(=O)NCCO)cc(C(=O)NCCO)c1", "viability (% of control)": "67.1% (inactive)"}, {"smiles": "CC(=O)O[C@H]1C[C@@](O)(C(C)C)C2[C@@H](OC(=O)c3ccc(O)cc3)C[C@@]3(C)O[C@H]3C[C@]21C", "note": "(some centres undefined)", "viability (% of control)": "46.7% [at 17.3 µM] (inactive)"}, {"smiles": "O=C(CCc1nnc2n(Cc3ccc(Cl)cc3)c(=O)c3ccccc3n12)NCCC1=CCCCC1", "viability (% of control)": "79.8% (inactive)"}, {"smiles": "C=C1CCC2C(C)(C)CC(O)CC2(C)C1CCC(C)CC(=O)O", "note": "(centres undefined)", "viability (% of control)": "68.5% (inactive)"}, {"smiles": "C/C=C/C=C/C(O)=C1/C(=O)[C@]2(C)C(=O)[C@@](C)(O)[C@H]1[C@H]([C@@]1(C)OC(=O)C(C)=C1O)[C@H]2C(=O)CC/C=C/C", "viability (% of control)": "74.5% [at 17.3 µM] (inactive)"}, {"smiles": "C=CC1C(OC2OC(CO)C(O)C(O)C2O)OC=C(C(=O)OC)C1CC1CC(=O)CC(CCc2ccc(O)cc2)O1", "note": "(centres undefined)", "viability (% of control)": "82.5% [at 17.3 µM] (inactive)"}, {"smiles": "CCCC(=O)c1cc(O)c(O)cc1O", "viability (% of control)": "78.3% [at 91.9 µM] (inactive)"}, {"smiles": "CC1CCC2(C(=O)OC3OC(CO)C(O)C(O)C3O)CCC3(C)C(=CCC4C5(C)CCC(O)C(C)(CO)C5CCC43C)C2C1(C)O", "note": "(centres undefined)", "viability (% of control)": "74.3% [at 17.3 µM] (inactive)"}, {"smiles": "CC(=O)O[C@@H]1C(=O)C(C)=C(CCC(C)CC(=O)O)[C@@]2(C)CCCC(C)(C)C12", "note": "(some centres undefined)", "viability (% of control)": "69.3% (inactive)"}, {"smiles": "CC(=O)NC1C(OC(C)(C)C2CCC3(C)C=C(C4CCC5C4(C)CC(O)C4OC(C(C)(C)O)CCC45C)CCC3O2)OC(CO)C(O)C1O", "note": "(centres undefined)", "Potency": "1.93 µM (active)"}, {"smiles": "C[C@@]1(F)[C@H](O)[C@@H](CO)O[C@H]1n1ccc(N)nc1=O", "viability (% of control)": "76% (inactive)"}, {"smiles": "O=C1c2ccccc2C(=O)c2c1ccc(O)c2O", "Potency": "9.44 µM (active)"}, {"smiles": "Cc1ccc(C2(COC(=O)C(C)C)CO2)c(OC(=O)C(C)C)c1", "note": "(centres undefined)", "Potency": "1.8 µM (active)"}, {"smiles": "CCOC(=O)c1ccc(OCCC2CCN(c3ccc(C)nn3)CC2)cc1", "viability (% of control)": "72.1% (inactive)"}, {"smiles": "CCN(CC)c1ccc2c(O)c(C=Nc3ccc(CC(=O)O)c(-c4c5c(nc6ccccc46)CCC(C(=O)NN)C5)c3)c(=O)oc2c1", "note": "(centres undefined)", "Potency": "2.59 µM (active)"}, {"smiles": "C=C1[C@@H](C)[C@H]2[C@H](Cc3c[nH]c4ccccc34)NC(=O)[C@]23C(=O)/C=C/C(=O)[C@H](O)/C(C)=C\\[C@@H](C)C/C=C/[C@H]3[C@@H]1O", "Potency": "2 µM (active)"}, {"smiles": "CC(NCc1ccc(OCc2cccc(F)c2)cc1)C(N)=O", "note": "(centres undefined)", "viability (% of control)": "65.2% (inactive)"}, {"smiles": "CCCc1cc(C(=O)N[C@H](Cc2ccc(-c3cccc(OC(F)(F)F)c3)nc2)C(=O)N[C@@H]2CCNC2)sc1C", "Potency": "6.61 µM (active)"}, {"smiles": "CC1(C)CCC[C@@]2(C)C1[C@H](OC(=O)/C=C/C=C/C(=O)O)C=C1COC(=O)[C@@]12O", "note": "(some centres undefined)", "viability (% of control)": "94.7% (inactive)"}, {"smiles": "Cc1ccc(C(=O)N(CCCN)C(c2oc3cc(Cl)ccc3c(=O)c2Cc2ccccc2)C(C)C)cc1", "note": "(centres undefined)", "viability (% of control)": "1.6% (inactive)"}, {"smiles": "COC(=O)[C@H](OC(C)=O)[C@H]1C(C)(C)C(=O)[C@H]2CC3=C4CC(=O)O[C@@H](c5ccoc5)[C@]4(C)CCC3[C@@]1(C)C2=O", "note": "(some centres undefined)", "viability (% of control)": "70.4% [at 17.3 µM] (inactive)"}]}]}
